# According to PubChem BioAssay:
# Inconclusive results are not listed. The source made the active and inactive calls.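 The calls were made as follows, unless noted: active = normalized viability below 100% at a tested concentration; inactive = the rest.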
# Experiments:
# [1] = growth inhibition of DIPG glioma cells, dose response, cell-based, SU-DIPG-XVII, MIPE5.0, CellTiter-Glo, qHTS (AID 1347060; cut-off not given, nearly all actives have AC50 up to about 26 µM;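 as to AC50: cells exposed to compound for 48 hours before viability readout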); settings: SU-DIPG-XVII viability, CellTiter-Glo ATP luminescence
# [2] = growth inhibition of DIPG glioma cells, dose response, cell-based, SU-DIPG-XIII, MIPE4.0, CellTiter-Glo, qHTS (AID 1347061; cut-off not given, nearly all actives have AC50 up to about 37 µM;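 also: cells exposed to compound for 48 hours before readout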); settings: SU-DIPG-XIII viability, CellTiter-Glo ATP luminescence
# [3] = growth inhibition of DIPG glioma cells, dose response, cell-based, JHH-DIPG-1, MIPE4.0, CellTiter-Glo, qHTS (AID 1347062; cut-off not given, nearly all actives have AC50 up to about 27 µM;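 as to AC50: cells exposed to compound for two days before readout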); settings: JHH-DIPG-1 viability, CellTiter-Glo ATP luminescence
# [4] = growth inhibition of DIPG glioma cells, dose response, cell-based, SU-DIPG-IV, MIPE4.0, CellTiter-Glo, qHTS (AID 1347063; cut-off not given, nearly all actives have AC50 up to about 30 µM;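 also: compound exposure lasted 48 hours before the viability readout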); settings: SU-DIPG-IV viability, CellTiter-Glo ATP luminescence
# [5] = growth inhibition of DIPG glioma cells, dose response, cell-based, SU-DIPG-XIII, MIPE5.0, CellTiter-Glo, qHTS (AID 1347064; cut-off not given, nearly all actives have AC50 up to about 23 µM;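 as to AC50: cells exposed to compound for 48 hours before the viability read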); settings: SU-DIPG-XIII viability, CellTiter-Glo ATP luminescence
# [6] = viability loss in pontine glioma line – cell-based, SU-DIPG-XXV, MIPE5.0, CellTiter-Glo, qHTS, dose response (AID 1347065; cut-off not given, nearly all actives have AC50 up to about 26 µM;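 also: cells exposed to compound for 48 hours before ATP readout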); settings: CellTiter-Glo ATP luminescence
# [7] = SU-DIPG-VI glioma cell viability, MIPE4.0 library, CellTiter-Glo luminescence, qHTS (AID 1347066; cut-off not given, nearly all actives have AC50 up to about 30 µM;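 also: cells exposed to compound for 48 hours before readout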); settings: CellTiter-Glo ATP luminescence
# [8] = JHH-DIPG-1 glioma cell viability, MIPE5.0 library, CellTiter-Glo luminescence, qHTS (AID 1347067; cut-off not given, nearly all actives have AC50 up to about 26 µM;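 also: cells exposed to compound for 48 hours before readout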); settings: JHH-DIPG-1 glioma viability, CellTiter-Glo ATP luminescence
# [9] = SU-DIPG-XXV glioma cell viability, MIPE5.0 library, qHTS (AID 1347068; cut-off not given, nearly all actives have IC50 up to about 30 µM;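 as to IC50: cells exposed to compound for 48 hours before viability readout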)
# [10] = sensitizers of A549 cells to miR-34 induction, primary screen, imaging, A549 dox-inducible miR-34, nuclei and caspase counts (AID 1347080;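 active = compounds whose cell count with miR-34 switched on is under 0.7 times the count with it off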); settings: A549 miR-34 inducible, Hoechst nuclei count, 48 h
# [11] = modifiers of HSF1 nuclear foci, imaging, Selleck Cancer Library (AID 1347162; in the data active = plate-normalised HSF1 focus index below about 0.46); settings: human cells, at 10 µM; SSMD: measured here: HSF1 foci SSMD mean; cell count: measured here: cell number; plate-normalised HSF1 focus index: stronger effect = lower value
# [12] = survival rescue of mitochondrial mutant cells in low glucose, primary screen, MELAS cybrids, Rieske KO mouse fibroblasts, CellTiter-Glo (AID 1508586;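 active = mean z-score across replicates of 1.96 or higher in either the MELAS or the Rieske mutant cell line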;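 also: z relative to plate mean and SD of compound and empty wells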)
# [13] = ovarian cancer cell viability with rucaparib, profiling panel, oncology-focused library, rucaparib conditional (AID 1508598); settings: patient-derived ovarian cancer cells, CellTiter-Glo viability, 144 h, stronger effect = lower value
# [14] = LFS_MB_P medulloblastoma growth inhibition, cell-based, chromothripsis tumors, cisplatin or BGB combos (AID 1671449; in the data active = inhibition above about 80%;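 also: cells exposed for 96 hours; 0% = vehicle DMSO and 100% = killing by high DMSO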); settings: LFS_MB_P medulloblastoma cells
# [15] = HDN33 neuroblastoma growth inhibition, cell-based, chromothripsis tumors, cisplatin or BGB combos (AID 1671450; in the data active = inhibition above about 80%;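 also: cells exposed to compound for four days; 0% = vehicle DMSO and 100% = cell killing by high DMSO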); settings: HDN33 neuroblastoma cells, stronger effect = higher value
# [16] = ICB984 medulloblastoma cell growth inhibition, synergistic combos for chromothripsis tumors, cisplatin or BGB combos (AID 1671451; call rule not given here;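 also: cells exposed for 96 hours before readout; 0% = vehicle DMSO and 100% = killing by high DMSO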); settings: ICB984 medulloblastoma cells, drug combinations, stronger effect = higher value
# [17] = HTB85 osteosarcoma cell growth inhibition, synergistic combos for chromothripsis tumors, BGB or cisplatin IC20 combos (AID 1671453; in the data active = inhibition above about 80%;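 also: cells exposed for 96 hours before readout; 0% = vehicle DMSO and 100% = high DMSO killing control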); settings: HTB85 osteosarcoma cells, drug combinations, stronger effect = higher value
# [18] = MDA-MB-436 breast carcinoma cell growth inhibition, synergistic combos for chromothripsis tumors, BGB or cisplatin combos (AID 1671458; call rule not given here;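 also: cells exposed for 96 hours; 0% = vehicle DMSO and 100% = killing by high DMSO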); settings: MDA-MB-436 breast carcinoma growth inhibition, drug combinations, stronger effect = higher value
# [19] = growth inhibition of BT084 medulloblastoma cells, cell-based, ICGC_MB145, cisplatin and BGB IC40 combos (AID 1671461; in the data active = inhibition above about 80%;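 also: cells exposed to drugs for 96 hours; 0% = vehicle DMSO and 100% = high DMSO full killing control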); settings: drug combinations, stronger effect = higher value
# [20] = growth inhibition of RCMB18 medulloblastoma cells, cell-based, cisplatin and BGB IC40 combos (AID 1671462; in the data active = inhibition above about 80%;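 also: cells exposed to compound for four days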); settings: stronger effect = higher value
# [21] = stronger effect = lower value, cell number ratio, induced over uninduced
# [22] = measured here: relative caspase fold change +Dox/-Dox
# [23] = measured here: total cells with miR-34 induction, stronger effect = lower value
# [24] = measured here: total cells without miR-34 induction
# [25] = MELAS cybrid survival, CellTiter-Glo 48 h, stronger effect = higher value
# [26] = Rieske KO mouse fibroblast survival, CellTiter-Glo 72 h
smiles,measurement,setting,value
CC(=O)Nc1nc(C)c(-c2ccc(Cl)c(S(=O)(=O)NCCO)c2)s1,AC50,[1],10.5 µM (active)
same,AC50,[2],7.43 µM (active)
same,AC50,[3],13.2 µM (active)
same,AC50,[4],2.09 µM (active)
same,AC50,[5],14.8 µM (active)
same,AC50,[6],6.61 µM (active)
same,AC50,[7],2.64 µM (active)
same,AC50,[8],16.6 µM (active)
same,IC50,[9],16.6 µM (active)
same,fold change,[10]; [21],1.06 (inactive)
same,fold change,[10]; [22],0.869
same,cell count,[10]; [23],3490
same,cell count,[10]; [24],3300
same,SSMD,[11],2.06
same,cell count,[11],7480
same,plate-normalised HSF1 focus index,[11],1.13 (inactive)
same,z-score,[12]; [25],-0.084 (inactive)
same,z-score,[12]; [26],1.03
same,viability,"[13]; at 0.000305 µM, OCI-C5x cells, with rucaparib 10 µM, 100% = cells with rucaparib alone",113% (inactive)
same,viability,"[13]; at 0.000305 µM, OCI-C5x cells, without rucaparib",119% (inactive)
same,viability,"[13]; at 0.000305 µM, OCI-P5x cells, with rucaparib 20 µM, 100% = cells with rucaparib alone",110% (inactive)
same,viability,"[13]; at 0.000305 µM, OCI-P5x cells, without rucaparib",117% (inactive)
same,viability,"[13]; at 0.00122 µM, OCI-C5x cells, with rucaparib 10 µM, 100% = cells with rucaparib alone",102% (inactive)
same,viability,"[13]; at 0.00122 µM, OCI-C5x cells, without rucaparib",126% (inactive)
same,viability,"[13]; at 0.00122 µM, OCI-P5x cells, with rucaparib 20 µM, 100% = cells with rucaparib alone",85.2% (active)
same,viability,"[13]; at 0.00122 µM, OCI-P5x cells, without rucaparib",107% (inactive)
same,viability,"[13]; at 0.00488 µM, OCI-C5x cells, with rucaparib 10 µM, 100% = cells with rucaparib alone",109% (inactive)
same,viability,"[13]; at 0.00488 µM, OCI-C5x cells, without rucaparib",123% (inactive)
same,viability,"[13]; at 0.00488 µM, OCI-P5x cells, with rucaparib 20 µM, 100% = cells with rucaparib alone",92.4% (active)
same,viability,"[13]; at 0.00488 µM, OCI-P5x cells, without rucaparib",112% (inactive)
same,viability,"[13]; at 0.0195 µM, OCI-C5x cells, with rucaparib 10 µM, 100% = cells with rucaparib alone",103% (inactive)
same,viability,"[13]; at 0.0195 µM, OCI-C5x cells, without rucaparib",120% (inactive)
same,viability,"[13]; at 0.0195 µM, OCI-P5x cells, with rucaparib 20 µM, 100% = cells with rucaparib alone",99.1% (active)
same,viability,"[13]; at 0.0195 µM, OCI-P5x cells, without rucaparib",115% (inactive)
same,viability,"[13]; at 0.0781 µM, OCI-C5x cells, with rucaparib 10 µM, 100% = cells with rucaparib alone",90.4% (active)
same,viability,"[13]; at 0.0781 µM, OCI-C5x cells, without rucaparib",125% (inactive)
same,viability,"[13]; at 0.0781 µM, OCI-P5x cells, with rucaparib 20 µM, 100% = cells with rucaparib alone",89.5% (active)
same,viability,"[13]; at 0.0781 µM, OCI-P5x cells, without rucaparib",107% (inactive)
same,viability,"[13]; at 0.313 µM, OCI-C5x cells, with rucaparib 10 µM, 100% = cells with rucaparib alone",93.3% (active)
same,viability,"[13]; at 0.313 µM, OCI-C5x cells, without rucaparib",116% (inactive)
same,viability,"[13]; at 0.313 µM, OCI-P5x cells, with rucaparib 20 µM, 100% = cells with rucaparib alone",88.3% (active)
same,viability,"[13]; at 0.313 µM, OCI-P5x cells, without rucaparib",108% (inactive)
same,viability,"[13]; at 1.25 µM, OCI-C5x cells, with rucaparib 10 µM, 100% = cells with rucaparib alone",95.9% (active)
same,viability,"[13]; at 1.25 µM, OCI-C5x cells, without rucaparib",122% (inactive)
same,viability,"[13]; at 1.25 µM, OCI-P5x cells, with rucaparib 20 µM, 100% = cells with rucaparib alone",92.7% (active)
same,viability,"[13]; at 1.25 µM, OCI-P5x cells, without rucaparib",110% (inactive)
same,viability,"[13]; at 5 µM, OCI-C5x cells, with rucaparib 10 µM, 100% = cells with rucaparib alone",94.4% (active)
same,viability,"[13]; at 5 µM, OCI-C5x cells, without rucaparib",132% (inactive)
same,viability,"[13]; at 5 µM, OCI-P5x cells, with rucaparib 20 µM, 100% = cells with rucaparib alone",39.1% (active)
same,viability,"[13]; at 5 µM, OCI-P5x cells, without rucaparib",60.5% (active)
same,inhibition,"[14]; at 0.5 µM, stronger effect = higher value",-45.2% (inactive)
same,inhibition,"[14]; measured here: combination with BGB IC20, at 0.005 µM",-29.7%
same,inhibition,"[14]; measured here: combination with BGB IC40, at 0.005 µM",-42%
same,inhibition,"[14]; measured here: combination with BGB IC40, at 0.05 µM",-7.74%
same,inhibition,"[14]; measured here: combination with cisplatin, at 0.5 µM, stronger effect = higher value",-52.3%
same,inhibition,"[14]; measured here: combination with cisplatin, at 5 µM, stronger effect = higher value",23.5%
same,inhibition,"[15]; BGB combo, at 5 µM",18.5%
same,inhibition,[15]; at 0.5 µM,22.6% (inactive)
same,inhibition,"[15]; cisplatin combo, at 5 µM",37%
same,inhibition,"[15]; measured here: with BGB IC20 combination, at 0.5 µM",13.7%
same,inhibition,"[15]; measured here: with cisplatin IC20 combination, at 0.5 µM",24.2%
same,inhibition,"[15]; single agent, at 5 µM",45%
same,inhibition,"[16]; BGB IC20 combo, at 0.005 µM",-5.45%
same,inhibition,"[16]; BGB IC40 combo, at 0.005 µM",3.46%
same,inhibition,"[16]; BGB IC40 combo, at 0.05 µM",30.7%
same,inhibition,[16]; at 0.5 µM,-2.76% (inactive)
same,inhibition,"[16]; cisplatin combo, at 0.05 µM",27.3%
same,inhibition,"[16]; cisplatin combo, at 0.5 µM",-19.5%
same,inhibition,"[16]; cisplatin combo, at 5 µM",2.87%
same,inhibition,"[16]; measured here: 5 uM single agent, at 5 µM",5.64%
same,inhibition,[17]; at 0.5 µM,10.5% (inactive)
same,inhibition,"[17]; measured here: with BGB IC20, at 0.5 µM",11.8%
same,inhibition,"[17]; measured here: with BGB IC20, at 5 µM",42.2%
same,inhibition,"[17]; measured here: with cisplatin IC20, at 0.5 µM",8.49%
same,inhibition,"[17]; measured here: with cisplatin IC20, at 5 µM",30.2%
same,inhibition,"[17]; single agent, at 5 µM",46.6%
same,inhibition,[18]; at 0.5 µM,1.41% (inactive)
same,inhibition,"[18]; measured here: BGB combination, at 0.5 µM",-2.21%
same,inhibition,"[18]; measured here: BGB combination, at 5 µM",-3.92%
same,inhibition,"[18]; measured here: cisplatin combination, at 0.5 µM",-6.73%
same,inhibition,"[18]; measured here: cisplatin combination, at 5 µM",-16.3%
same,inhibition,[19]; at 0.5 µM,10.3% (inactive)
same,inhibition,"[19]; cisplatin combination, at 0.5 µM",14.9%
same,inhibition,"[19]; cisplatin combination, at 5 µM",-88.1%
same,inhibition,"[19]; measured here: BGB IC40 combination 0.05 uM, at 0.05 µM",3%
same,inhibition,"[19]; single agent, at 5 µM",29.8%
same,inhibition,[20]; at 0.5 µM,9.76% (inactive)
same,inhibition,"[20]; cisplatin combo, at 5 µM",16.5%
same,inhibition,"[20]; measured here: BGB IC40 combination, at 0.05 µM",-25%
same,inhibition,"[20]; measured here: combination with cisplatin, at 0.5 µM",0.78%
same,inhibition,"[20]; single agent, at 5 µM",15.1%
CC1(C)OC2=C(C(=O)c3ccccc3C2=O)[C@H](NCc2ccccc2)[C@@H]1O,AC50,[1],6.61 µM (active)
same,AC50,[2],5.9 µM (active)
same,AC50,[3],2.35 µM (active)
same,AC50,[4],5.9 µM (active)
same,AC50,[5],2.95 µM (active)
same,AC50,[6],3.72 µM (active)
same,AC50,[7],2.64 µM (active)
same,AC50,[8],3.32 µM (active)
same,IC50,[9],8.33 µM (active)
same,SSMD,[11],0.824
same,cell count,[11],7240
same,plate-normalised HSF1 focus index,[11],1.05 (inactive)
CN1c2cc(O)c(N=NC(N)=O)cc2CC1S(=O)(=O)O (stereo not drawn),outcome,[1],inactive
same,outcome,[2],inactive
same,outcome,[3],inactive
same,outcome,[4],inactive
same,outcome,[5],inactive
same,outcome,[6],inactive
same,outcome,[7],inactive
same,outcome,[8],inactive
same,outcome,[9],inactive
same,fold change,[10]; [21],0.929 (inactive)
same,fold change,[10]; [22],0.61
same,cell count,[10]; [23],9600
same,cell count,[10]; [24],10300
same,z-score,[12]; [25],-0.39 (inactive)
same,z-score,[12]; [26],0.79
